# Laboratory results from paper PMC4336329 (PLoS ONE, 2015).
# Screen size: about 310,000 compounds; about 14,000 (4.5%) showed an effect of 50% or more. Effects have a minus sign here. Only a selection was taken, and strong results are over-represented in it overall.
# Biological target: human ether-à-go-go-related gene (hERG) potassium channel (human, UniProt Q12809)
# Assay: primary screen, population patch clamp on CHO cells stably expressing hERG; higher = less effect of the substance
# 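Further: peak tail current of the secondary pulse compared with the same well before compound.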
# Sequence of human ether-à-go-go-related gene (hERG) potassium channel (Q12809 whole entry, looked up): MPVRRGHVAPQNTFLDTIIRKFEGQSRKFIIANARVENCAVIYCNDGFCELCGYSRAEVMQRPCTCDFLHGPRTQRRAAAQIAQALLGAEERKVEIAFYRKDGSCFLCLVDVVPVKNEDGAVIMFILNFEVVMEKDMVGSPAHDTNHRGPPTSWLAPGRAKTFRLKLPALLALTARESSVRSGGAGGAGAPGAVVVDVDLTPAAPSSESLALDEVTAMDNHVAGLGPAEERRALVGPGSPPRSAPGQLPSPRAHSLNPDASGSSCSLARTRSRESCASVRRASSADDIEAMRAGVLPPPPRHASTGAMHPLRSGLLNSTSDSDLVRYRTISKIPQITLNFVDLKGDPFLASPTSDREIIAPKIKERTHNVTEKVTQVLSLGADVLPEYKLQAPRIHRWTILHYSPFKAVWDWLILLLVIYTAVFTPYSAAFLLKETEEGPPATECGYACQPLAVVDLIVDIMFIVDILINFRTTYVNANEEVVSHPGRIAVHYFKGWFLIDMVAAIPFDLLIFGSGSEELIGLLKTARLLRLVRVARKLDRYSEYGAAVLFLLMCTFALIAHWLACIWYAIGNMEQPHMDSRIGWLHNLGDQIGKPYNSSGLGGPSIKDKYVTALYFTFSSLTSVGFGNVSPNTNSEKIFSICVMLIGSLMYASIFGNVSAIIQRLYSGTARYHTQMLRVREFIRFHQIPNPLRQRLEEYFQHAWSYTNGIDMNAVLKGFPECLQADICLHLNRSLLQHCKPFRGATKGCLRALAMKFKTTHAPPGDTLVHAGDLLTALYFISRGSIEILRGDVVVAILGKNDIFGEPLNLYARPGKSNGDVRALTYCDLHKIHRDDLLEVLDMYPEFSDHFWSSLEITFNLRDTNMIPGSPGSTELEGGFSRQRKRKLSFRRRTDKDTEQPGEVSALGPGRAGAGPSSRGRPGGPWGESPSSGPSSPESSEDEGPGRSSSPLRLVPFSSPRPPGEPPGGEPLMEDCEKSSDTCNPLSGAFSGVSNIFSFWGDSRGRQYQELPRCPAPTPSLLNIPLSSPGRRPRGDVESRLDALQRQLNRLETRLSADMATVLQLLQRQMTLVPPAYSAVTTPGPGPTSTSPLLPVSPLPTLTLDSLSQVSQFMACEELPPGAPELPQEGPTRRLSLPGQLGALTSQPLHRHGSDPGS
row,Structure (SMILES),"hERG current change (%, negative = inhibition) at 10uM [%]"
1,CN1CCN(c2oc(/C=C/c3ccccc3)nc2C#N)CC1,-53.7
2,CC(=O)c1ccc(N2CCN(S(=O)(=O)c3c(C(=O)N4CCCCC4)c(C)n(C)c3C)CC2)cc1,-2.75
3,Cc1ccc(OCC(=O)N2CCc3ccccc3C2)c(C)c1,-16.1
4,O=C(c1cc2ccccc2o1)N1CCN(c2cccc(C(F)(F)F)c2)CC1,3.21
5,CC(C)(C)c1ccc(-c2nc(C#N)c(N3CCC(C(N)=O)CC3)o2)cc1,-63.3
6,OC(COc1ccc(OCc2ccccc2)cc1)CN1CCCCC1 (centres unmarked),-39.6
7,Cl.c1ccc(CCn2nnnc2CN2CCN(C3CCCC3)CC2)cc1,-3.4
8,COC(=O)c1ccc(-n2c(C)cc(C(=O)CSc3cccc[n+]3[O-])c2C)cc1,21.2
9,Cc1ccc(-n2ncc3c(SCC(=O)Nc4cc(C)on4)ncnc32)c(C)c1,17.9
10,Br.CC1(C(=O)CSc2nc3ccccc3s2)CCC(=O)O1 (centres unmarked),-2.67
11,CCOC(=O)CNC(=O)CSc1nnc(-c2ccco2)n1Cc1ccco1,10.4
12,Cc1cc(NC(=O)CSc2nc3sc4c(c3c(=O)n2C)CCCC4)no1,7.47
13,Cc1cccc(C)c1OCc1cc(C(=O)N2CCCCCCC2)no1,-0.442
14,CCOC(=O)C1CCCN(CC(=O)Nc2c(C(=O)OC)[nH]c3ccc(Br)cc23)C1 (centres unmarked),-30.9
15,COCCSc1ccccc1C(=O)N1CCc2ccccc21,15.1
16,O=C(CCS(=O)(=O)c1ccc(Br)cc1)N1CCN(c2ccc(F)cc2)CC1,-66.3
17,CCNC(=O)COc1ccc(/C=C2\COc3ccccc3C2=O)cc1OC,-71.8
18,CN(C)S(=O)(=O)c1ccc(NC(=O)COC(=O)CC2CC3CCC2C3)cc1 (centres unmarked),-9.56
19,Cc1cc(=O)oc(C)c1C(=O)OCC(=O)c1ccccc1,-5.02
20,O=C(O)c1cccc2c1C(=O)c1cc(Br)ccc1S2(=O)=O,20.2
21,CN(C)S(=O)(=O)c1ccc(C(=O)NCC(=O)N/N=C/c2ccccc2Cl)cc1,5.43
22,CC(C)Oc1ccc(CNC2CCOC(C)(C)C2)cc1 (centres unmarked),18

row,Structure (SMILES),"hERG current change (%, negative = inhibition) at 10uM [%]"
1,COc1ccc(OC)c(NC(=O)c2ccccc2N(C)S(=O)(=O)c2ccc(C)cc2)c1,-9.39
2,O=C(/C=C/c1ccccc1[N+](=O)[O-])NCCCn1ccnc1,2.43
3,Cn1c(=O)n(C)c2cc([N+](=O)[O-])c(N3CCN(C(=O)c4ccccc4Cl)CC3)cc21,-34.4
4,CCOC(=O)c1cc2c(=O)n3ccccc3nc2n(C(C)C)c1=NC(=O)c1ccncc1,-67.5
5,Cl.NS(=O)(=O)c1ccc(CCNCc2ccccc2OCc2ccc(Cl)cc2)cc1,-73.1
6,O=S(=O)(NCc1cn2ccsc2n1)c1cccs1,15.6
7,CCOc1ccc(CN(C)CC(=O)Nc2ccc3c(c2)CCC3)cc1OC,-39
8,Cc1cc(F)ccc1NCc1cc2c(cc1[N+](=O)[O-])OCO2.O=C(O)C(=O)O,7.77
9,CCCc1cc(=O)oc2cc(OCC(=O)NC3CCN(Cc4ccccc4)CC3)ccc12,-60.2
10,COc1ccccc1C1c2ccc3ccccc3c2Oc2ncn(CCCO)c(=N)c21 (centres unmarked),-66.6
11,Cc1cccc(NC(=O)CSc2nc3nc(C)cc(C)c3c(=O)[nH]2)c1,4.65
12,O=C(CN1CCCCC1)NNc1nc(-c2ccccc2)c2cc(Br)ccc2n1,-55.4
13,O=C(CCNS(=O)(=O)c1ccccc1F)N1CCN(C/C=C/c2ccccc2)CC1,-47.8
14,CCOc1cc(C)c(C(C)C)cc1S(=O)(=O)n1cnc(C)c1,-18.7
15,COCCCn1c(=N)c(C(N)=S)cc2c(=O)n3cccc(C)c3nc21,-84.3
16,COc1ccccc1C(=O)NCCNc1nc2cc(C)cc(C)c2cc1C#N,13.3
17,COc1ccc(C(=O)NC2CC2)cc1OC1CCN(Cc2ccc(F)cc2F)CC1,-81.5
18,O=C(Nc1cccc(C(=O)O)c1)/C(=C/c1ccc([N+](=O)[O-])cc1)NC(=O)c1ccccc1,-5.36
19,CCc1ccc(NC(=O)c2cnn(-c3ccccc3)c2C)cc1,2.7
20,COCCCNC(=O)c1ccc2c(c1)ncn2-c1ccccc1OC,-1.73
21,CCCC(=O)Nc1c(C(=O)OCC)oc2ccccc12,1.98
22,Cc1ccc(NC(=O)Cn2ncc3c([nH]c4ccccc43)c2=O)cc1Cl,21.4
